# According to PubChem BioAssay (NCATS):
# Values joined by “and” are separate entries in the source; they are usually repeats but may differ in a detail not shown here. Equal entries are not always repeated. Inconclusive results are not listed. A call without a number means that no potency is given here. Values without a mark were called inactive. Active and inactive are the calls of the source. Calls come from the whole dose curve; as a rule, active = well fitted cell-killing curve with a large enough effect; inconclusive = small, poorly fitted or top-dose-only effect, or effect the other way; inactive = no such curve, though single readings can be large or run the other way.
# Test: Viability qHTS for spleen associated tyrosine kinase inhibitor (SYKi) naive MV4-11 cells (AID 1963823); note: nearly all actives have a fitted effect of over 40% in size
# Details: MV4-11 AML viability, CellTiter-Glo luminescence, 72 h; series mostly up to 45 µM
# Description: Department of Medicine, Hematology/Oncology
# University Hospital Frankfurt, Germany.
# Trials have shown promising clinical activity of the selective SYK inhibitor entospletinib in patients with high expressing HOXA9/MEIS1 acute leukemias. As the development of resistance mechanisms is a common problem in the use of targeted drugs, we performed a chemical library screen to identify drug sensitivities in SYK inhibitor resistant AML cells. […] Glucocorticoids are potent immunosuppressants which work in part by inhibiting the transcription of cytokine genes.
# Described herein is a viability screen to look for activity in the SYK inhibitor naive cell line against four NCATS compound libraries (MIPE 5.0, NPC, NPACT, and Kinase) totaling 11372 compounds. Active hits were reacquired for confirmation and further secondary assay testing.
# SEQUENCE No. (e.g., 1, 2, 3, etc.); […] (e.g., Cells, Incubation, Reagent, etc.); VALUE; DESCRIPTION.
# 1; Media; 2uL; white, solid-bottom Corning assay plate.
# 2; Compounds; 23nL; Echo acoustic dispenser.
# 3; Cell; 5uL; 500 cells per well.
# 4: Incubation; 72hr; 37 C, 5% CO2, 95% humidity.
# 5; Reagent; 3uL; CellTiter-Glo reagent (Promega).
# 6; Incubation; 10min; room temperature.
# 7; Detection; Luminescence; ViewLux plate reader (PerkinElmer).
# NOTES (numbers refer to Sequence numbers above
# 1. Quantitative high-throughput screening (qHTS) of small molecule compounds was conducted on naive SYKi MV4-11 cell line.
# 2. Twenty-three nanoliter of small molecule compounds were added to each assay plates using the Echo acoustic dispenser (Beckman Coulter).
# 3. Cells were seeded into the assay plates at a final density of 500 cells in 5uL of media per well using the Multi-drop Combi dispenser.
# 4. Plates were covered with stainless steel gasketed lids and incubated for 72 hours at standard cell culture conditions.
# 5. Viability was assessed by adding 3uL of CellTiter-Glo detection reagent (Promega).
# 6. Plates were covered with gasket lids and incubated for 10 minutes at room temperature.
# 7. Luminescence was measured on a ViewLux plate reader (PerkinElmer).
# Potency is the fitted concentration of half-maximal effect.
SMILES,Potency,viability (% of control)
NS(=O)(=O)c1cc2c(cc1Cl)NC(CSCc1ccccc1)=NS2(=O)=O,inactive,
CC(=O)OCC1=C[C@H](O)[C@@H]2C(C(=O)O)=CO[C@@H](O[C@@H]3O[C@H](CO)[C@@H](O)[C@H](O)[C@H]3O)[C@H]12,inactive,
CCN(CC)CCCCNc1ncc2cc(-c3cc(OC)cc(OC)c3)c(NC(=O)NC(C)(C)C)nc2n1,5.8 µM (active) and 8.33 µM (active),
Cc1cc(C(=O)N2CCN(c3cccc(Cl)c3)CC2)n(-c2ccccc2)n1,1.46 µM (active),
Cc1ccc(-c2ncc(Cl)cc2-c2ccc(S(C)(=O)=O)cc2)cn1,inactive,
CCS(=O)(=O)N1CCC([C@@H](C)n2c(C)c(C(=O)NCc3c(OC)cc(C)[nH]c3=O)c3ccccc32)CC1,inactive,
COc1cc(OC)c(/C=C/S(=O)(=O)Cc2ccc(OC)c(OP(=O)(O)O)c2)c(OC)c1,0.0118 µM (active),
NS(=O)(=O)c1ccc(NC(=O)CCC(=O)O)cc1,inactive,
O=C(NCc1ccc(OC(F)(F)F)cc1)C1c2ccccc2C(=O)N1C1CCOCC1 (stereo not given),inactive,
O=C(O)c1cccnc1Nc1cccc(C(F)(F)F)c1,inactive,
Oc1cc(-c2nc(-c3ccccc3)[nH]c2-c2ccncc2)ccc1Cl,6.51 µM (active),
C=CCNC1=C2C[C@@H](C)C[C@H](OC)[C@H](O)[C@@H](C)/C=C(\C)[C@H](OC(N)=O)[C@@H](OC)/C=C\C=C(/C)C(=O)NC(=CC1=O)C2=O,0.59 µM (active),
N=C1CCCN1Cc1[nH]c(=O)[nH]c(=O)c1Cl,inactive,
NC(=O)c1ccccc1Nc1ccnc(Nc2cccc(O)c2)n1,0.372 µM (active),
COC1CC(=O)C23C(=O)NC(CC(C)C)C2C(C)C(C)=CC3/C=C(\C)CCC(O)C1O (stereo not given),1.42 µM (active),
CC(C)NNC(=O)c1ccncc1,inactive,
N#CCc1ccc(O)cc1O[C@@H]1O[C@H](CO)[C@@H](O)[C@H](O)[C@H]1O,inactive,
Cc1[nH]c(C)c(Cl)c(=O)c1Cl,inactive,
COC(=O)Nc1ccc(-c2nc(N3CCOCC3)c3cnn(C4CCN(Cc5cccnc5)CC4)c3n2)cc1,0.517 µM (active),
CC(Cc1ccccc1)(NC(=O)CN)c1ccccc1 (stereo not given),inactive,

SMILES,Potency,viability (% of control)
CN(C)c1ccc(-c2nc3ncc(Cl)c(N4CCN(CC(=O)Nc5nccs5)CC4)c3[nH]2)cc1,0.257 µM (active),
Cc1ccc(-n2nc(C(C)(C)C)cc2NC(=O)Nc2ccc(OCCN3CCOCC3)c3ccccc23)cc1,8.2 µM (active),
CC1Cc2ccccc2N1NC(=O)c1ccc(Cl)c(S(N)(=O)=O)c1 (stereo not given),inactive,
CCCCCCCC(=O)[O-].CCCCCCCC(=O)[O-].[Zn+2],inactive,
C[C@](N)(Cc1ccc(O)cc1)C(=O)O,,79.1% [at 4.97 µM]
Nc1ncnc2c1ncn2[C@@H]1O[C@H](CO)[C@@H](O)[C@@H]1O,inactive,
O=C(O)c1ccc(N2C(=O)/C(=C/c3ccc(-c4ccc([N+](=O)[O-])cc4)o3)C=C2c2ccccc2)cc1,inactive,
O=C(/C=C/c1c(C(=O)O)[nH]c2cc(Cl)cc(Cl)c12)Nc1ccccc1,inactive,
O=c1cc(CO)occ1O,inactive,
C[C@]12CCC(=O)C=C1CC[C@@H]1[C@@H]2[C@@H](O)C[C@@]2(C)[C@H]1CC[C@]2(O)C(=O)COC(=O)CCC(=O)O,inactive,
c1cncc(CN2CCC(n3ncc4c(N5CCOCC5)nc(-c5ccc6[nH]ccc6c5)nc43)CC2)c1,1.03 µM (active) and 1.32 µM (active),
N#Cc1ccc(-c2ccc(S(=O)(=O)Nc3cccc(N)n3)cc2)cc1,8.2 µM (active),
COc1ccc(O)cc1,inactive,
COc1ccc(C[C@H](C)NC[C@@H](O)c2ccc(O)c(NC=O)c2)cc1,inactive,
CC(C)CNC(=O)/C=C/CCCCc1ccc2c(c1)OCO2,inactive,
c1cc(CN2CCCCC2)cc(OCCCNc2nc3ccccc3s2)c1,15 µM (active),
COc1cccc(OC)c1-c1ccc(C[C@H](NC(=O)c2c(Cl)cccc2Cl)C(=O)O)cc1,inactive,
NCCCC(O)(P(=O)(O)O)P(=O)(O)O,inactive,
CN(N=O)C(=O)N[C@@H]1[C@@H](O)[C@H](O)[C@@H](CO)O[C@@H]1O,inactive,
CC(=O)NC(Cc1ccccc1)C(=O)NC(C(=O)O)C(C)C (stereo not given),inactive,
